# Laboratory results reported in PubChem BioAssay (EPA / NIEHS).
# Inconclusive results are not listed. The source made the active and inactive calls. How the source made its calls, unless noted: active means hit-call score of the fitted dose curve at least 0.9, where 1 is the maximum; inconclusive means response in the unintended direction; inactive means score below 0.9.
# Assays:
# [1] = molecular target: guinea pig Leukotriene D4 Receptor (LTD4), CYSLTR1 (gene 100135514) (UniProt Q2NNR5); assay: NVS_GPCR_gLTD4: NovaScreen (NVS) G Protein-Coupled Receptor Assay for guinea pig Leukotriene D4 Receptor (LTD4) (AID 2283248)
# Sequence of guinea pig Leukotriene D4 Receptor (LTD4), CYSLTR1 (gene 100135514) (Q2NNR5 whole entry, looked up): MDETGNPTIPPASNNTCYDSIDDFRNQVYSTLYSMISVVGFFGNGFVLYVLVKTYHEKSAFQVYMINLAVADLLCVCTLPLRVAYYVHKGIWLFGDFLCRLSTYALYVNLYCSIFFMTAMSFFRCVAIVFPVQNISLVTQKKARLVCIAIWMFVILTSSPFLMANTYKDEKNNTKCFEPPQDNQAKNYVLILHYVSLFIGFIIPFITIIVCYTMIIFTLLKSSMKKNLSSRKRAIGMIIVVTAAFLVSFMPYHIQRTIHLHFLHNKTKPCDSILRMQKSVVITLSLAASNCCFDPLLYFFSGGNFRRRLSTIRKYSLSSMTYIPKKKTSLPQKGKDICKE
# Outline: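 Radioligand displacement on guinea pig lung membranes, 1 h incubation, filtration and scintillation counting; DMSO as negative control. Duplicate 25 uM primary screen, then singleton concentration-response up to 50 uM.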
# [2] = molecular target: Bile acid receptor (Homo sapiens) (UniProt Q96RI1); assay: OT_FXR_FXRSRC1_0480: Odyssey Thera (OT) 8-hour HEK293T Protein-Complementation Assay for Farnesoid X receptor/SRC-1 Co-activator (AID 2283383)
# Sequence of Bile acid receptor (Homo sapiens) (Q96RI1 whole entry, looked up, the tested form may be a part): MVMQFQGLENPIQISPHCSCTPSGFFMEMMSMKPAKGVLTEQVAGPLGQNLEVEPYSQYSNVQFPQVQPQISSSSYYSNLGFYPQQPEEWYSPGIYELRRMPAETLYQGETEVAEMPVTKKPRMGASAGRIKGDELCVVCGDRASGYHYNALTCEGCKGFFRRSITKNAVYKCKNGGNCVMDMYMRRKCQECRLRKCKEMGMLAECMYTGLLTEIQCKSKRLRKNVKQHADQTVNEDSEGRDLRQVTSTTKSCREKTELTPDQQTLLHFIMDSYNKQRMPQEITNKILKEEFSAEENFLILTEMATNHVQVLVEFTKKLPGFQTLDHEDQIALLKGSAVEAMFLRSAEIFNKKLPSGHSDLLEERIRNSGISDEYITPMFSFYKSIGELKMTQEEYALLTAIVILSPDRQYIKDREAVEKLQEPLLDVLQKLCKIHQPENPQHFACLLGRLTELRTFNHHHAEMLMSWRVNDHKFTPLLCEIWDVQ
# Outline: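 HEK293T protein-fragment complementation assay: FXR and SRC-1 coactivator are fused to reporter fragments, and their interaction restores a fluorescent reporter. Readout was taken 8 h after dosing, with gain of signal fit relative to DMSO.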
# [3] = molecular target: Bile acid receptor (Homo sapiens) (UniProt Q96RI1); assay: OT_FXR_FXRSRC1_1440: Odyssey Thera (OT) 24-hour HEK293T Protein-Complementation Assay for Farnesoid X receptor/SRC-1 Co-activator (AID 2283384)
# Outline: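 HEK293T cells, 24 h after chemical dosing. FXR–SRC-1 coactivator interaction read as fluorescence from protein-fragment complementation of a split reporter. Gain of signal fitted against DMSO baseline.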
# [4] = CCTE_Deisenroth_AIME_384WELL_CTox_Active: Cytotoxicity Assessment (CTOX) in CCTE's 384-well Estrogen Receptor Transactivation Assay with AIME metabolic competence (metabolism positive), Deisenroth Lab (AID 2284037);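 further: chemicals first conditioned 2 h by alginate-bound induced rat liver S9 before cells; activity means signal loss indicating cell death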
# Outline: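 Chemicals pre-incubated 2 hours with alginate-immobilised phenobarbital/beta-naphthoflavone-induced male Sprague Dawley rat liver S9, then conditioned medium applied 24 hour to VM7Luc4E2 cells. Viability by fluorogenic protease substrate; 10-point series 0.002 - 200 uM.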
# [5] = NVS_IC_rCaBTZCHL: NovaScreen (NVS) Ion Channel Assay for Calcium Channel, Type L, Benzothiazepine Site (CaBTZCHL) (AID 2283337)
# Outline: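 Radioligand displacement at the benzothiazepine site using rat cortical membranes; bound label measured by filtration and scintillation counting 1.5 h after dosing. Single-point 25 uM in duplicate, then concentration series; DMSO baseline.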
# [6] = molecular target: rat Gamma-Aminobutyric Acid Type A Receptor BDZ, alpha 6 site (GABARa6), Gabra6 (gene 29708) (UniProt P30191); assay: NVS_LGIC_rGABARa6: NovaScreen (NVS) Ligand-Gated Ion Channel Assay for rat Gamma-Aminobutyric Acid Type A Receptor BDZ, alpha 6 site (GABARa6) (AID 2283339)
# Sequence of rat Gamma-Aminobutyric Acid Type A Receptor BDZ, alpha 6 site (GABARa6), Gabra6 (gene 29708) (P30191 whole entry, looked up): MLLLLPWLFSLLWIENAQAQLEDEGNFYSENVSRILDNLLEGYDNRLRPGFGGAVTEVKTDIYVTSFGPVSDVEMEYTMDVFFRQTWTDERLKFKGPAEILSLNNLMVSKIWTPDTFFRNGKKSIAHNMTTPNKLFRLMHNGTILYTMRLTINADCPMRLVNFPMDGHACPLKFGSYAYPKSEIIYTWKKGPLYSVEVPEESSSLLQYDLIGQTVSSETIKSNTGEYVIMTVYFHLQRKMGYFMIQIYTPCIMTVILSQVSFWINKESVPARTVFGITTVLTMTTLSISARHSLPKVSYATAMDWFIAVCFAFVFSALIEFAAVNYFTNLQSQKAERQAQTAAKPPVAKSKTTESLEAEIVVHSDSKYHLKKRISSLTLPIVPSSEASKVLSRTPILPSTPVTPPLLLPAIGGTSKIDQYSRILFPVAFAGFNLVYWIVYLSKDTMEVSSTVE
# Outline: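 Rat cerebellar membranes; radioligand binding, filtration and scintillation counting, read 1 h after dosing. Single-concentration duplicate screen at 25 uM, then concentration-response up to 50 uM for actives; loss of signal fitted versus DMSO baseline.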
# [7] = molecular target: human Mitogen-Activated Protein Kinase 1 (MAPK 1), MAPK1 (gene 5594) (UniProt P28482); assay: NVS_ENZ_hMAPK1: NovaScreen (NVS) Enzymatic Assay for human Mitogen-Activated Protein Kinase 1 (MAPK 1) (AID 2283175)
# Sequence of human Mitogen-Activated Protein Kinase 1 (MAPK 1), MAPK1 (gene 5594) (P28482 whole entry, looked up): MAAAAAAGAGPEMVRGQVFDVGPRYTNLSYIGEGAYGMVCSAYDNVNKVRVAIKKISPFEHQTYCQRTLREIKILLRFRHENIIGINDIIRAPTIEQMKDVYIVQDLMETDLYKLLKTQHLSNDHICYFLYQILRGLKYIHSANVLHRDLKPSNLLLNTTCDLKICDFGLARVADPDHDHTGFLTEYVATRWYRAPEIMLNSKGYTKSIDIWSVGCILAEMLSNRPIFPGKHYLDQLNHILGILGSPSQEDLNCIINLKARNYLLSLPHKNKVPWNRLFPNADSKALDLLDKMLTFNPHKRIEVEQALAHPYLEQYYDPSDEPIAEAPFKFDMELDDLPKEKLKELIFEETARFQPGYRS
# Outline: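 Cell-free recombinant human MAPK1 enzymatic assay, fluorescence/electrophoretic mobility shift read at 1 h; loss of signal vs DMSO. Primary screen in duplicate at 25 uM; actives (e.g. ≥30% inhibition) run as concentration-response up to 50 uM.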
# [8] = molecular target: human CYP2C8, CYP2C8 (gene 1558) (UniProt P10632); assay: NVS_ADME_hCYP2C8: NovaScreen (NVS) CYP450-related Enzyme Activity (ADME) Assay for human CYP2C8 (AID 2283104; active means hit-call score of the fitted dose curve at least 0.9, where 1 is the maximum; inactive means score below 0.9)
# Sequence of human CYP2C8, CYP2C8 (gene 1558) (P10632 whole entry, looked up): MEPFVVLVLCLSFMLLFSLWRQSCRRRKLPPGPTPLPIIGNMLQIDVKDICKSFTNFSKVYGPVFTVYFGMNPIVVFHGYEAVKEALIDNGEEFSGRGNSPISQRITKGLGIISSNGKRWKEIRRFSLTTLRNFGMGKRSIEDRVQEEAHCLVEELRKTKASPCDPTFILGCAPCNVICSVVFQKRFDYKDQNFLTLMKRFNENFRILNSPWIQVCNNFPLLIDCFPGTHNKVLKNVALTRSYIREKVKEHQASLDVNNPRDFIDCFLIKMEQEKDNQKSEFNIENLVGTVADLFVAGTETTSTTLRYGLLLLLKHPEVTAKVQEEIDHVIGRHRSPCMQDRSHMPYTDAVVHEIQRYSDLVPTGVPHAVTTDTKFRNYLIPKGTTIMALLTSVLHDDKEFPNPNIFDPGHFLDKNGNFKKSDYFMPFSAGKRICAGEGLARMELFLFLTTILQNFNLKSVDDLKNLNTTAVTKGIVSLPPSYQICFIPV
# Outline: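 Recombinant human CYP2C8 with fluorogenic substrate, 0.5 h, fluorescence intensity; signal loss fitted versus acetonitrile. Screened in duplicate at 10 uM, then actives run in concentration-response up to 20 uM.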
# [9] = molecular target: rat Adenylate Cyclase, Forskolin Stimulated, Adcy5 (gene 64532) (UniProt Q04400); assay: NVS_ENZ_rACFSKBinding: NovaScreen (NVS) Enzymatic Assay for rat Adenylate Cyclase, Forskolin Stimulated (AID 2283232)
# Sequence of rat Adenylate Cyclase, Forskolin Stimulated, Adcy5 (gene 64532) (Q04400 whole entry, looked up): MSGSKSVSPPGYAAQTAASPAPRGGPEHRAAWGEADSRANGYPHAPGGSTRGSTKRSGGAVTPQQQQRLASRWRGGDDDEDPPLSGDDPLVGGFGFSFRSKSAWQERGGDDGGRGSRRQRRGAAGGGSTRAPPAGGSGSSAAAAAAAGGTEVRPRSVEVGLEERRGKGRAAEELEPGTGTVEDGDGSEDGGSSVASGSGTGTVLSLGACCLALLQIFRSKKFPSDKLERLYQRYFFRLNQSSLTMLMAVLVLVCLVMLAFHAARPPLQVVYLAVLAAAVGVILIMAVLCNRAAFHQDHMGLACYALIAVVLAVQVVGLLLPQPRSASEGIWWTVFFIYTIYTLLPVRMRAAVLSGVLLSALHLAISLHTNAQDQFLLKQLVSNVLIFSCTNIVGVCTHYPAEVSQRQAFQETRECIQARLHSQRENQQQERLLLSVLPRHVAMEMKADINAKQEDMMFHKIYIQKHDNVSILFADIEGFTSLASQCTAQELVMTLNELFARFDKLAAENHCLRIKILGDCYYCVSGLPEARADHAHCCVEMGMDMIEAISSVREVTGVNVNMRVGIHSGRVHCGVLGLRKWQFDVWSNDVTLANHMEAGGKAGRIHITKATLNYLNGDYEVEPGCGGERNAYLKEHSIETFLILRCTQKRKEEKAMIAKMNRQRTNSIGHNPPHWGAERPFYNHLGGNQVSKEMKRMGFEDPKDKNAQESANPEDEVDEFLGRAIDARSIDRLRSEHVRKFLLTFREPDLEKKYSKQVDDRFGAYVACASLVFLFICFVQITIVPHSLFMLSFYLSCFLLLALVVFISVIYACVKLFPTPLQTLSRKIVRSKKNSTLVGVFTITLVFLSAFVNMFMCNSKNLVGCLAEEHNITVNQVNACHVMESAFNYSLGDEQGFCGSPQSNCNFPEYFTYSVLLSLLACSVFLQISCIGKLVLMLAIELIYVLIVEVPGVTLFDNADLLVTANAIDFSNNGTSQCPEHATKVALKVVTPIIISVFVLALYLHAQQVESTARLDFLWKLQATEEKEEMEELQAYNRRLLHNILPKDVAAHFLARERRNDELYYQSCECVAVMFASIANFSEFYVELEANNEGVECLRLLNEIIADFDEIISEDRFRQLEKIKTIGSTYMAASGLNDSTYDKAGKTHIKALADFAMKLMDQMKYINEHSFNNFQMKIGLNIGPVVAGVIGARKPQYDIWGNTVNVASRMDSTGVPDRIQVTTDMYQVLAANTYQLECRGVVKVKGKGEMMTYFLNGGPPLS
# Outline: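 Rat forebrain membrane preparation, cell-free, read 1 h after dosing by filter-based scintillation counting. Primary screen in duplicate at 25 uM; actives (e.g. ≥30% inhibition) rerun in concentration-response up to 50 uM; fit versus DMSO.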
# [10] = molecular target: human Matrix Metalloproteinase-1 (MMP1), MMP1 (gene 4312) (UniProt P03956); assay: NVS_ENZ_hMMP1: NovaScreen (NVS) Enzymatic Assay for human Matrix Metalloproteinase-1 (MMP1) (AID 2283181)
# Sequence of human Matrix Metalloproteinase-1 (MMP1), MMP1 (gene 4312) (P03956 whole entry, looked up): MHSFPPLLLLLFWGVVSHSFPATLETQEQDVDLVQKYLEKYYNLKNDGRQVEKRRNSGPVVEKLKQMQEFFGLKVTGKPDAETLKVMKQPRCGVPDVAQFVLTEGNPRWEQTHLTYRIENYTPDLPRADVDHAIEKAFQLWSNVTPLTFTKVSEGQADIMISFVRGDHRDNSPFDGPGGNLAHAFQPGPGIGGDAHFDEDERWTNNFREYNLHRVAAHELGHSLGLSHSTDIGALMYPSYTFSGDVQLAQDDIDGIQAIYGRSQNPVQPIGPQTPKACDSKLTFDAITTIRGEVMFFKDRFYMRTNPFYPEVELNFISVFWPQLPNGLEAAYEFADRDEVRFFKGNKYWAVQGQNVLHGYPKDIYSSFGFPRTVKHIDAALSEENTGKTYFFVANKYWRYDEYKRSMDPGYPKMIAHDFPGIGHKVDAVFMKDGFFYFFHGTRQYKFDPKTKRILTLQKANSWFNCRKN
# Outline: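 Human MMP1 enzyme activity measured by fluorescence 1 h after dosing, cell-free, with a specific substrate. Screened in duplicate at 25 uM; hits (e.g. 30% inhibition) run in concentration-response up to 50 uM; loss of signal versus DMSO.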
# [11] = molecular target: human Caspase 2 (CASP2), CASP2 (gene 835) (UniProt P42575); assay: NVS_ENZ_hCASP2: NovaScreen (NVS) Enzymatic Assay for human Caspase 2 (CASP2) (AID 2283135)
# Outline: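 E. coli-expressed enzyme in a cell-free protease assay, fluorescence read 1 h after dosing. Compounds at 25 uM in duplicate, with concentration-response up to 50 uM for hits; loss of signal against DMSO baseline.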
# [12] = molecular target: PPP2CA (gene 5515) (UniProt P67775); assay: NVS_ENZ_hPPP2CA: NovaScreen (NVS) Enzymatic Assay for human Protein Phosphatase 2 Aatalytic subunit Alpha (PPP2CA) (AID 2283199)
# Sequence of PPP2CA (gene 5515) (P67775 whole entry, looked up): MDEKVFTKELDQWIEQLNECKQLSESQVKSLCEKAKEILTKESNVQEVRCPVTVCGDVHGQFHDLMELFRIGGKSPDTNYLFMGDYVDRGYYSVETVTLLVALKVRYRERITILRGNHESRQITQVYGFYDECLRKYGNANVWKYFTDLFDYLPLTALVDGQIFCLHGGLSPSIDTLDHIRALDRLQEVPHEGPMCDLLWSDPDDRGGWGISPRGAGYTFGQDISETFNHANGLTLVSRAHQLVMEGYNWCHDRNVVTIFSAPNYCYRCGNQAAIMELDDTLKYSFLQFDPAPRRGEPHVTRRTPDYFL
# Outline: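 Recombinant human PPP2CA with fluorescent substrate; product separated from substrate by electrophoretic mobility shift, read 1.33 h after dosing. Duplicate single-point at 25 uM, then singleton concentration-response up to 50 uM; loss of signal versus DMSO.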
# [13] = molecular target: human Aurora Kinase A - serine/threonine-protein Kinase 6 (AurA), AURKA (gene 6790) (UniProt O14965); assay: NVS_ENZ_hAurA: NovaScreen (NVS) Enzymatic Assay for human Aurora Kinase A - serine/threonine-protein Kinase 6 (AurA) (AID 2283142)
# Sequence of human Aurora Kinase A - serine/threonine-protein Kinase 6 (AurA), AURKA (gene 6790) (O14965 whole entry, looked up): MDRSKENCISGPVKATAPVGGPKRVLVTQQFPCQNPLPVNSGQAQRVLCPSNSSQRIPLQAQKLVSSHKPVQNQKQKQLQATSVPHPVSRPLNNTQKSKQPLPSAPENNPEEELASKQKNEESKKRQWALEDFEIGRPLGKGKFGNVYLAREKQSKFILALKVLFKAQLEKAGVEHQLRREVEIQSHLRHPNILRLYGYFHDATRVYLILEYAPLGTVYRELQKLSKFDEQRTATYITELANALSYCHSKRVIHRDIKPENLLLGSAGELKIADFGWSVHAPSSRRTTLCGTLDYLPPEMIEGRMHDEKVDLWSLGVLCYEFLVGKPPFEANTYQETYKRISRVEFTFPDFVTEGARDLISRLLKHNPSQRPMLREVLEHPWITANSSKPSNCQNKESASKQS
# Outline: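 Cell-free enzymatic assay with human Aurora A, 1 hour after dosing. Fluorescent substrate turnover detected after electrophoretic mobility shift separation of substrate and product. Screened at 25 uM, actives retested in concentration-response up to 50 uM.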
# [14] = molecular target: human Protein Tyrosine Phosphatase Non-receptor Type 2 (PTPN2), PTPN2 (gene 5771) (UniProt P17706); assay: NVS_ENZ_hPTPN2: NovaScreen (NVS) Enzymatic Assay for human Protein Tyrosine Phosphatase Non-receptor Type 2 (PTPN2) (AID 2283207)
# Sequence of human Protein Tyrosine Phosphatase Non-receptor Type 2 (PTPN2), PTPN2 (gene 5771) (P17706 whole entry, looked up): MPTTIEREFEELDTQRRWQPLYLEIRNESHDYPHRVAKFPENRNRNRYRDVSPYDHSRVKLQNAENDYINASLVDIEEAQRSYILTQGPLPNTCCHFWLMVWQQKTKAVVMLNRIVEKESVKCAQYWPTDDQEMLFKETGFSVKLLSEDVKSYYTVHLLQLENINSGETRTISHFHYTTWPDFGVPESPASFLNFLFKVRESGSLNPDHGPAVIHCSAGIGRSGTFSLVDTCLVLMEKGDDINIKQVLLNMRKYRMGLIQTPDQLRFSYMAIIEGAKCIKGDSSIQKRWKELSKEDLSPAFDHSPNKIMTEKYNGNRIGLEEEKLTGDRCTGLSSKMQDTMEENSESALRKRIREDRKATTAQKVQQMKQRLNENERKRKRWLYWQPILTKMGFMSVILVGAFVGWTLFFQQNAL
# Outline: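 Cell-free recombinant enzyme with fluorescent substrate, product separated by electrophoretic mobility shift; read 1 h after dosing. Primary screen single concentration (25 uM) in duplicate; actives followed in concentration series; loss of signal versus DMSO.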
compound,measurement,setting,value
S=c1[nH]c2ccccc2[nH]1,outcome,[1],inactive
O=C(NC(=O)c1c(F)cccc1F)Nc1ccc(Oc2ccc(C(F)(F)F)cc2Cl)cc1F,AC50,[2],56.3 µM (active)
same,AC50,[3],40.8 µM (active)
same,outcome,[4],inactive
c1ccc(Nc2ccc3ccccc3c2)cc1,outcome,[5],inactive
CCCCCCCCCC(=O)O,outcome,[6],inactive
CC(C)(c1ccc(O)cc1)c1ccc(O)cc1,outcome,[7],inactive
N#CSCSc1nc2ccccc2s1,AC50,[8],4.46 µM (active)
same,AC50,[9],25 µM (active)
CCN(CC)CCOc1ccc(C(=C(Cl)c2ccccc2)c2ccccc2)cc1,outcome,[10],inactive
CN(C)c1ccc(C(=C2C=CC(=[N+](C)C)C=C2)c2ccc(N(C)C)cc2)cc1,AC50,[11],18.2 µM (active)
c1ccc2[nH]c(-c3cscn3)nc2c1,outcome,[12],inactive
O=C(c1ccc(O)cc1O)c1ccc(O)cc1O,AC50,[13],22.2 µM (active)
CCCCCCCCCCCCc1ccccc1S(=O)(=O)O,AC50,[14],19.9 µM (active)
